# The supplement of paper PMC6555819
# What was measured:
# Experiment in all cases: PBM binding z-score (relative to random genomic background probes); higher = stronger binding; sequences stand for … in GC…GCGATTGACAGCGTAGAATGAAGG
# [1] = test system: FXR:RXRa (NR concentration 270 nM, RXRa partner concentration 90 nM)
# Outline: (§1)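 Random background probes are the reference for binding z-scores. These scores derive from regression-normalized fluorescence on custom Agilent 4×180K protein-binding microarrays incubated 1 h with ligand-free nuclear receptor dimers. Binding was detected with antibodies against each partner (one per run).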
# [2] = test system: LXRa:RXRa (NR concentration 270 nM, RXRa partner concentration 90 nM)
# Outline: as §1
# [3] = test system: LXRa homodimer (NR concentration 270 nM)
# Outline: as §1
# [4] = test system: LXRb:RXRa (NR concentration 270 nM, RXRa partner concentration 90 nM)
# Outline: as §1
# [5] = test system: LXRb homodimer (NR concentration 270 nM)
# Outline: as §1
# [6] = test system: PPARa:RXRa (NR concentration 270 nM, RXRa partner concentration 90 nM)
# Outline: as §1
# [7] = test system: PPARg:RXRa (NR concentration 180 nM, RXRa partner concentration 90 nM)
# Outline: as §1
# [8] = test system: PPARg:RXRa 270nM:90nM, anti-RXR (NR concentration 270 nM, RXRa partner concentration 90 nM)
# Outline: as §1
# [9] = test system: PPARg:RXRa 30nM:10nM, anti-RXR (NR concentration 30 nM, RXRa partner concentration 10 nM)
# Outline: as §1
# [10] = test system: PPARg:RXRa 90nM:30nM, anti-RXR (NR concentration 90 nM, RXRa partner concentration 30 nM)
# Outline: as §1
Sequence,PBM binding z-score [1],PBM binding z-score [2],PBM binding z-score [3],PBM binding z-score [4],PBM binding z-score [5],PBM binding z-score [6],PBM binding z-score [7],PBM binding z-score [8],PBM binding z-score [9],PBM binding z-score [10]
CCTCACGGGTCACGAGGTTATAGCACGACGAGCG,6.54,4.19,0.232,3.64,-0.109,5.59,6.23,5.68,2.34,4.25
AGAACGAGGGCAAAGAGTTGATAGCACGGGTGGC,0.422,0.331,-0.368,-0.152,-0.712,1.78,1.8,2.07,0.549,1.55
CCGACTTGGGCATAAGGTTACCATAAGCCAGCCC,0.141,1.54,-0.195,0.516,-1.29,0.631,0.738,0.712,-0.372,0.427
TCATATAGGTAAAGGTGACAGTCGAACGATATGA,0.847,1.04,0.0349,0.847,-0.211,2.88,3.72,4.32,4.16,4.4
ATCTCAAGGTAACCAAGTTCAGTGAATGCCGAAC,0.76,1.12,0.681,0.656,0.916,0.956,0.372,0.412,0.204,0.378
CGTCCAAGGTCAGAGAGGTCAGGGAATGCCGAGT,6.63,5.17,3.24,4.51,0.359,5,4.38,4.53,1.42,3.6
GCTAGTTGGTCAGTAAAACGTCACACACCGGTCG,-0.277,-0.464,-0.383,-0.473,-0.195,-0.343,0.524,-0.186,-0.445,-0.286
CTGACTGGGGCAAAGGTTACCATACTCAGTACGA,1.83,1.87,-0.166,3.05,-0.352,6.09,11.3,9.42,9.13,10.2
CGTCCAAGGTCAGAGGTCAGTGAAGAGATGACGG,6.67,5.39,1.56,4.73,0.465,6.09,8.26,6.86,5.6,7.06
CCTTACGGGTCAAGGTTATTGCACGGGTGGTACG,5.1,3.67,0.262,2.96,0.000433,4.77,4.52,4.63,2.03,3.46
ACTTACGGGTCAACCAGGTTATAGCACGCGTATA,7.15,5.03,0.836,4.26,0.9,5.69,6,5.69,3.07,4.26
ATAAGTAGGTTACATCCGGGTCATTCAGGCTATG,2.43,4.37,1.57,2.84,1.24,4.53,6.68,5.15,3.19,4.37
CTACCAAGGTGAAAAAGGTCGTTGATTACTATTC,1.22,1.45,0.405,1.86,-0.412,2.61,0.694,1.3,0.297,0.721
GCTTGTAGATCAAGGTTCAGAAAGACTAAGCTAA,-0.0392,0.122,0.0153,0.103,-0.768,2.44,4.87,5.28,3.39,5.82
CGAACTAGGTCAAGGACAGTGATTCTCCGCACGC,3.46,2.21,0.289,1.56,-0.542,4.8,7.19,6.34,3.52,5.66
CCTATTGGGCCACGAAAGGTCATTGATTCAGTGA,3.94,5.43,5.04,4.14,0.248,4.6,2.92,4.31,1.71,3.67
ATACCAAGGTGATCGTGAGGTCGTTGCTACTAAC,1.95,1.3,0.422,1.19,0.0744,1.65,0.201,0.438,-0.28,0.185
ACTAGCAGGCTAAGTTTGGGTCACTCAAACAAAG,-0.0373,-0.132,-0.315,0.424,-0.557,1.28,-0.0855,0.315,-0.575,-0.155
TCTATTAGTTGAAGAGCAACCGACGAGTCCGTTT,0.119,0.663,-0.0692,0.436,0.0793,0.395,-0.0464,1.45,3.13,2.28
AGAACGAGGGCAATGAGTTGATTGCACGGGTGGC,0.165,0.157,-0.593,-0.398,-0.715,1.23,1.15,0.624,-0.179,0.252
CAAACTAGGTCAAGGTCAAAGTCGGTTTGTGCCA,6.65,5.95,4.23,4.67,1.63,6.12,9.81,8.12,7.05,8.27
ATCGAAAGGTCGACGAGGCGAGTATACACCGTTT,3.59,3.38,0.0627,2.5,0.404,4.27,2.48,2.74,0.711,1.71
TCATATAGGTAAATGCTAGGTGTAAGTCCGATCT,0.454,0.941,0.2,0.659,-0.0969,1.05,0.749,2.17,3.9,2.97
CCTGCTAGGTCAATGGTCAGCAAAAGCAGCTCGC,2.97,2.15,0.13,1.33,-0.077,3.32,4.8,5.15,2.5,4.66
